Assay results taken from PubChem BioAssay (EPA / NIEHS).
The source made the active and inactive calls. The calls were made as follows: active = hit-call score of the fitted dose curve at least 0.9, where 1 is the maximum; inactive = score below 0.9.

What follows are compounds tested against Transcriptional activator Myb (Homo sapiens) (UniProt P10242) (assay: ATG_Myb_CIS: Attagene CIS-FACTORIAL HepG2 Assay for human Myeloblastosis (Myb) Proto-Oncogene Transcription Factor (AID 2282986)). Settings: HepG2 Attagene CIS-FACTORIAL Myb reporter transcription; actives raise or lower the signal.
Sequence of Transcriptional activator Myb (Homo sapiens) (P10242 whole entry, looked up): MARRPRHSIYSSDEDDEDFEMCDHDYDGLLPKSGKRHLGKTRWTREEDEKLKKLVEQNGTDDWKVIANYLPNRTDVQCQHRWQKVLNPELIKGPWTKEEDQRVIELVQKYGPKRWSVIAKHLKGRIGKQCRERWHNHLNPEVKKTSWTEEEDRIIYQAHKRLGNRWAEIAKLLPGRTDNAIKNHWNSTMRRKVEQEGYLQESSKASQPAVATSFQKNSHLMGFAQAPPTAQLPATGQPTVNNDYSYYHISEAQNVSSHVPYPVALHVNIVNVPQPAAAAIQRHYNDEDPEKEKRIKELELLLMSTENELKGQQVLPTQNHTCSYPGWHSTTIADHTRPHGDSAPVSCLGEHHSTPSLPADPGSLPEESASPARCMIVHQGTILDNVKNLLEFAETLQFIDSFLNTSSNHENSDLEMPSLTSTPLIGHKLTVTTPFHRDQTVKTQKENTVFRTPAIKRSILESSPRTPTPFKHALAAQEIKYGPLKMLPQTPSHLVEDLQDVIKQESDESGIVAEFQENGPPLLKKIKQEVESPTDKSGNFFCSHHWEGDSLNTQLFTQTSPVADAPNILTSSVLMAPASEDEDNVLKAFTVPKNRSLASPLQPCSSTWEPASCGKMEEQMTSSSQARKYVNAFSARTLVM
Protocol: ATG_CIS is a cell-based, multiplexed-readout assay that uses HepG2, a human liver cell line, with measurements taken at 24 hours after chemical dosing in a 24-well plate.ATG_Myb_CIS is one of 52 assay component(s) measured or calculated from the ATG_CIS assay. It is designed to make measurements of mRNA induction, a form of inducible reporter, as detected with fluorescence intensity signals by Reverse transcription polymerase chain reaction (RT-PCR) and Capillary electrophoresis technology.Data from the assay component ATG_Myb_CIS was analyzed into 1 assay endpoint. This assay endpoint, ATG_Myb_CIS, was analyzed with bidirectional fitting relative to DMSO as the negative control and baseline of activity. Using a type of inducible reporter, measures of mRNA for gain or loss-of-signal activity can be used to understand the reporter gene at the transcription factor-level as they relate to the gene MYB. Furthermore, this assay endpoint can be referred to as a primary readout, because this assay has produced multiple assay endpoints where this one serves a reporter gene function. To generalize the intended target to other relatable targets, this assay endpoint is annotated to the dna binding intended target family, where the subfamily is MYB proteins.
Human liver HepG2 cells are transiently transfected with multiple reporter transcription units (MRTUs) in 6-well plates using FuGene 6 reagent (Roche; 3 ml FuGene/1 mg DNA). The MRTU constructs are regulated by a cis-regulating element (promoter). […] A major difference between the CIS and TRANS system is that in CIS activities of endogenous TFs are measured, whereas the TRANS assay evaluates changes in activities of exogenous, chimeric NR-Gal4 proteins. […] At the end of 24 hour incubation, total RNA was isolated using TriZol reagent (Invitrogen). The isolated RNA is then reverse-transcribed using oligo(dT) primer and Mo-MLV reverse transcriptase (Invitrogen) with DNAse I (Ambion) treatment for 30 min. The one-tenth of the produced cDNA was amplified by PCR using Taq DNA polymerase (Invitrogen) and two reporter sequence-specific primers. The PCR products were fluorescently labeled by primer extension with 6-arboxyfluorescein (6-FAM) 5'-labeled reporter sequence-specific primer (2 min at 95 C, 20 s at 68 C and 10 min at 72 C) and these products were digested with 5U of HpaI (New England Biolabs) for 2h at 37 C. The fragments were purified using Qiaquick PCR columns (Qiagen), analyzed on an ABI 3130xL genetic analyzer (Applied Biosystems) with peak positions identified by using a set of X-rhodamine (ROX)-labeled MapMarker1000 molecular weight standards (BioVentures). The raw capillary electrophoresis data was processed using Attagraph software (Attagene).

Structure (SMILES) | outcome | AC50
CC(C)=CCC/C(C)=C\CO | inactive | 
O=C1CCC(N2C(=O)c3ccccc3C2=O)C(=O)N1 (stereo not given) | inactive | 
O=C1OC(=O)C2C3C=CC(C3)C12 (stereo not given) | inactive | 
CC/C(=C\C(=N/O)C(N)=O)C(C)[N+](=O)[O-] (stereo not given) | inactive | 
O=C(O)CCN(C1(C(=O)NO)CCCC1)S(=O)(=O)c1ccc(Oc2ccc(F)cc2)cc1 | inactive | 
CCn1nc(Cc2ccccc2)cc1C1CCN(C[C@H]2C[C@H](N(C)[C@@H](C(=O)O)C(C)C)C[C@@H]2c2cccc(F)c2)CC1 | inactive | 
O=C(CCCCCCCCc1cccnc1)N1CCC(C=C(c2ccccc2)c2ccccc2)CC1 |  | 60.2 µM (active)
CCOC(=O)CC(CC(=O)OCC)(OC(C)=O)C(=O)OCC | inactive | 
CC(C)CCCCCCCOC(=O)CCCCC(=O)OCCCCCCCC(C)C | inactive | 
CC(C)=CCC/C(C)=C/CO | inactive | 
COc1ccc(/C=C/S(=O)(=O)NC(=O)c2ccc(C)cc2Cl)cc1 | inactive | 
CCCCCCc1ccc(O)cc1O | inactive | 
CCCCC(CC)COC(=O)CCCCCCCCC(=O)OCC(CC)CCCC (stereo not given) | inactive | 
CC(=O)OCCC(C)C | inactive | 
CCOC(=O)COc1ccc2c(c1)CC(NCC(O)c1cccc(Cl)c1)CC2 (stereo not given) | inactive | 
Cn1c(=O)c2c(ncn2C)n(C)c1=O | inactive | 
Cc1c(-c2cccnc2)c2ccccc2n1CCCCC(=O)O | inactive | 
COCCOCCOCCOC | inactive | 
NC(=O)NO | inactive | 
COC(=O)CC(=O)OC | inactive | 

Structure (SMILES) | outcome | AC50
O=P(OC(CCl)CCl)(OC(CCl)CCl)OC(CCl)CCl |  | 144 µM (active)
CC1(C)C(=O)N(Br)C(=O)N1Br | inactive | 
Cc1ccc(C)c(O)c1 | inactive | 
Cc1ccc(O)cc1 | inactive | 
CNCc1ccc(NC(=O)c2c[nH]c3c2C(=O)CCC3)cc1 | inactive | 
Cc1[nH]cnc1C[C@H]1CCc2c(C)c3ccccc3n2C1=O | inactive | 
Cn1c(=O)cc(Oc2ccc(F)cc2F)c2cnc(NCC(C)(C)O)nc21 | inactive | 
COC(=O)c1c(Cl)c(Cl)c(C(=O)OC)c(Cl)c1Cl | inactive | 
CC(=O)OC[C@H]1O[C@@](COC(C)=O)(O[C@H]2O[C@H](COC(C)=O)[C@@H](OC(C)=O)[C@H](OC(C)=O)[C@H]2OC(C)=O)[C@@H](OC(C)=O)[C@@H]1OC(C)=O | inactive | 
CC1=CC(=O)CC(C)(C)C1 | inactive | 
O=C(O)c1cccc(N(Cc2cccnc2)c2ccc(OC(F)F)c(OC(F)F)c2)c1 | inactive | 
Nc1cccc(N)c1 | inactive | 
O=C(O)c1cccc(Oc2ccccc2)c1 | inactive | 
CCC(C)(C)C(=O)O[C@H]1C[C@@H](C)C=C2C=C[C@H](C)[C@H](CC[C@@H]3C[C@@H](O)CC(=O)O3)[C@H]21 | inactive | 
C=CC(=C)CCC=C(C)C | inactive | 
CC(C)c1cccc(C(C)C)c1N1C(=O)c2ccc(O)cc2C1=O | inactive | 
CC[C@H]1OC(=O)[C@H](C)[C@@H](O[C@H]2C[C@@](C)(OC)[C@@H](O)[C@H](C)O2)[C@H](C)[C@@H](O[C@@H]2O[C@H](C)C[C@H](N(C)C)[C@H]2O)[C@](C)(O)C[C@@H](C)C(=O)[C@H](C)[C@@H](O)[C@]1(C)O | inactive | 
Nc1ccc(Nc2ccccc2)cc1 | inactive | 
Cc1ccc(N)cc1O | inactive | 
CCOc1cccc(-n2cc(C(=O)N3CCN(c4cc(C(=O)O)c5ccccc5c4)CC3)nc2-c2ccc(C)cc2)c1 |  | 152 µM (active)
